Measured values published in PubChem BioAssay (EPA / NIEHS).
Inconclusive results are not listed. The source made the active and inactive calls. How the source made its calls: active means hit-call score of the fitted dose curve at least 0.9, where 1 is the maximum; inconclusive means response in the unintended direction; inactive means score below 0.9.

Biological target: Ratio of Nucleoli Translocation and Cytoplasm, AR (gene 367) (UniProt P10275)
Test: UPITT_HCI_U2OS_AR_TIF2_Nucleoli_Cytoplasm_Ratio_Antagonist: University of Pittsburgh U2OS Androgen Receptor-Transcriptional Intermediary Factor 2 (AR-TIF2) Antagonism High Content Imaging Assay for Ratio of Nucleoli Translocation and Cytoplasm (AID 2283999);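 further: antagonists lower the DHT-driven ratio of nucleolar to cytoplasmic red signal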
Text: UPITT_AR_TIF2_PPIB is a cell-based, high-content imaging assay that uses U2OS, a human osteosarcoma cell line, expressing a human androgen receptor fused to red fluorescent protein and the coactivator TIF2 fused to green fluorescent protein. UPITT_HCI_U2OS_AR_TIF2_Nucleoli_Cytoplasm_Ratio_Antagonist is one of four assay components measured from the UPITT_AR_TIF2_PPIB assay. It is designed to make measurements of the ratio of red fluorescence localized in the nucleolar region of the cell nucleus to red fluorescence localized in the cytoplasm as detected with high-content fluorescent imaging.Data from the assay component UPITT_HCI_U2OS_AR_TIF2_Nucleoli_Cytoplasm_Ratio_Antagonist was analyzed into 1 assay endpoint. This assay endpoint, UPITT_HCI_U2OS_AR_TIF2_Nucleoli_Cytoplasm_Ratio_Antagonist, was analyzed in the positive analysis fitting direction relative to DHT as the baseline of activity. Using a type of binding reporter, measures of receptor for loss-of-signal activity can be used to understand the binding at the pathway-level as it relates to the gene AR.
Daughter plates containing 2 uL of 10 mM compounds in DMSO were prepared and replicated from the 384-well Library of Pharmacologically Active Compounds (LOPAC) master plates using the Bravo outfitted with a 384-well transfer head. Aluminum adhesive plate seals were applied with an Abgene Seal-IT 100 (Rochester, NY) plate sealer, and the plates were stored at -20 C in a Matrical MatriMinistore (Spokane, WA) automated compound storage and retrieval system. For screening, LOPAC daughter plates were withdrawn from -20C storage, thawed to ambient temperature, centrifuged 1-2 min at 50 g, and the plate seals were removed before the transfer of 98 uL of serum-free tissue culture medium (SFM) into wells using the BioTek Microflo liquid handler (BioTek, Winooski, VT) to generate a 200 uM intermediate stock concentration of library compounds (2.0% DMSO). The diluted compounds were mixed by repeated aspiration and dispensation using a 384-well P30 dispensing head on the Evolution P3 (EP3) liquid handling platform (PerkinElmer, Waltham, MA) and then 5 uL of diluted compounds was transferred to the wells of assay plates. In the LOPAC screen, compounds were individually tested at a final concentration of 20 uM (0.2% DMSO). After the diluted compounds had been transferred from the daughter plates to the primary HCS assay plates, aluminum adhesive plate seals were applied and the diluted daughter plates were stored frozen at -20C. To confirm active compounds identified in the primary screen, we withdrew the LOPAC daughter plates containing the 200 uM intermediate concentration of library compounds (2.0% DMSO) from -20C storage, thawed them to ambient temperature, centrifuged them for 1-2 min at 50 g, and removed the plate seals. A work list was generated to direct the Multiprobe Janus liquid handling platform (PerkinElmer) to cherry pick 75 uL from the wells of the diluted daughter plates that were flagged active in the primary screen and to reformat these into a 384-well plate hit confirmation daughter plate. Five microliters of primary HCS active compounds was then transferred into triplicate wells of assay plates using a 384-well P30 dispensing head on the Evolution P3 (EP3) liquid handling platform (PerkinElmer). […] Daughter plates containing 2 uL of the serially diluted compounds in DMSO were prepared and replicated from the 384-well serial dilution master plates using the Bravo outfitted with a 384-well transfer head. Aluminum adhesive plate seals were applied and plates were stored at -20C. For testing in the bioassays, daughter plates were withdrawn from -20C storage, thawed to ambient temperature, centrifuged for 1-2 min at 50 g, and the plate seals were removed before the transfer of 38 uL of SFM into wells using the BioTek Microflo liquid handler (BioTek) to generate an intermediate stock concentration of library compounds ranging from 1.95 to 500 uM (5.0% DMSO). […]

Sequence of Ratio of Nucleoli Translocation and Cytoplasm, AR (gene 367) (P10275 whole entry, looked up): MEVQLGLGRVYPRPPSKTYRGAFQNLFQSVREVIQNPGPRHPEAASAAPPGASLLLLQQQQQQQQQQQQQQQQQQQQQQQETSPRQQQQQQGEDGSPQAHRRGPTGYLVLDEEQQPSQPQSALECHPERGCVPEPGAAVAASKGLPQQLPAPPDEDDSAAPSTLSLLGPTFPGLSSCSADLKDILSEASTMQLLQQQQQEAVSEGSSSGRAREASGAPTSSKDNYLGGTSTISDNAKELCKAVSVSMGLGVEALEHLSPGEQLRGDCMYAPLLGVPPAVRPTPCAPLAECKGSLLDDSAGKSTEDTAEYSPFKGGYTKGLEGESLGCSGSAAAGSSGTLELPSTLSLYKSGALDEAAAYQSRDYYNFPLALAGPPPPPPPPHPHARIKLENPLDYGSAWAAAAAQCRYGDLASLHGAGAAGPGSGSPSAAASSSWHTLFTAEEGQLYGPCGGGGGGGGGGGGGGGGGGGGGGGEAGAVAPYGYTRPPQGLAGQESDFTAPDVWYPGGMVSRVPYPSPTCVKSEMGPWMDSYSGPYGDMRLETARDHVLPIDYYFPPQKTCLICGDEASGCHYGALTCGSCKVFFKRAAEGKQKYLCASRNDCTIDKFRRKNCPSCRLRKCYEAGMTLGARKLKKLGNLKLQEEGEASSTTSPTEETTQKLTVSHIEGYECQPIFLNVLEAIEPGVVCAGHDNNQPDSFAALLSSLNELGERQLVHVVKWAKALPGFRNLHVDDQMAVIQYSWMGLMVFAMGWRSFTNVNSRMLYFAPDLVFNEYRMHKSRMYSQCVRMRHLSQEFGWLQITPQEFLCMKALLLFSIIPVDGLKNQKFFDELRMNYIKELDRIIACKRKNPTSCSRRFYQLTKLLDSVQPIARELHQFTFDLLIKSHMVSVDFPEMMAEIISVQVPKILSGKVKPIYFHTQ

Structure (SMILES)	AC50	outcome
C[C@]12CC[C@H]3C(=CCc4cc(O)ccc43)[C@@H]1CCC2=O	3.04 µM (active)	–
CCCCCCCCCc1ccc(OCCO)cc1	–	inactive
CCN=c1cc2oc3cc(NCC)c(C)cc3c(-c3ccccc3C(=O)OCC)c-2cc1C	0.753 µM (active)	–
O=C1C=CC(=O)N1c1ccccc1	5.34 µM (active)	–
CCCCCCCC/C=C\CCCCCCCC(=O)OCC(O)CO (stereo not given)	–	inactive
CCCCCCCCCCCCCC[P+](CCCC)(CCCC)CCCC	9.75 µM (active)	–
COCCOCCC[Si](C)(O[Si](C)(C)C)O[Si](C)(C)C	–	inactive
CCCCCCCCCCCCC[N+](C)(C)Cc1ccccc1	13.7 µM (active)	–
CCN=C1C=CC(=C(c2ccc(N(CC)CC)cc2)c2ccc(N(CC)CC)cc2)c2ccccc21	4.7 µM (active)	–
CCc1ccc(C)nc1	–	inactive
